Records with an inconclusive call do not appear. The source made the active and inactive calls. Calls come from the whole dose curve; as a rule, active = well fitted curve in the direction sought with a large enough effect; inconclusive = small, poorly fitted or top-dose-only effect, or another doubt; inactive = no such curve, though single readings can be large; an effect the other way counts as inactive or inconclusive.
Tests used:
[1] = Quantitative High-Throughput drug screen in 47 multiple myeloma cell lines against the NCATS MIPE library collection: FR4_PLB cell viability assay (AID 1918924; note: nearly all actives have a fitted effect of over 35% in size)
In short: (§1)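 Primary qHTS used for cherry-picking: cells at 500/well, library compounds for 48 h (37C, 5% CO2), luminescent ATP assay.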

[2] = Quantitative High-Throughput drug screen in 47 multiple myeloma cell lines against the NCATS MIPE library collection: AMO1_DSMZ cell viability assay (AID 1918927; note: nearly all actives have a fitted effect of over 30% in size)
In short: (§2)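 Relative luminescence from CellTiter-Glo served as the viability signal, referenced to DMSO-treated (100%) and cell-free medium (0%) controls. Treatment lasted 48 hours at 37C with 500 cells per well.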

[3] = Quantitative High-Throughput drug screen in 47 multiple myeloma cell lines against the NCATS MIPE library collection: ARD_JJKsccE7 cell viability assay (AID 1918929)
In short: as §2

[4] = Quantitative High-Throughput drug screen in 47 multiple myeloma cell lines against the NCATS MIPE library collection: Karpas620_DSMZ cell viability assay (AID 1918959); note: nearly all actives have a fitted effect of over 30% in size
In short: as §1

[5] = Quantitative High-Throughput drug screen in 47 multiple myeloma cell lines against the NCATS MIPE library collection: Karpas417_ECACC cell viability assay (AID 1918961); conditions: Karpas417 myeloma viability, CellTiter-Glo ATP luminescence, 48 h; viability (% of DMSO): at 45.8 µM (top of the series)
In short: (§3)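 We plated 500 myeloma cells per well, pinned in MIPE 4.0 compounds, and incubated for 48 hours at 37C. ATP was then quantified with CellTiter-Glo, with DMSO and media-only wells defining 100% and 0%.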

[6] = Quantitative High-Throughput drug screen in 47 multiple myeloma cell lines against the NCATS MIPE library collection: INA6_PLB cell viability assay (AID 1918965; note: nearly all actives have a fitted effect of over 55% in size)
In short: as §3

[7] = Quantitative High-Throughput drug screen in 47 multiple myeloma cell lines against the NCATS MIPE library collection: H1112_PLB cell viability assay (AID 1918967; note: nearly all actives have a fitted effect of over 30% in size)
In short: as §2

[8] = Quantitative High-Throughput drug screen in 47 multiple myeloma cell lines against the NCATS MIPE library collection: Karpas25_ECACC cell viability assay (AID 1918968; note: nearly all actives have a fitted effect of over 35% in size)
In short: as §2

[9] = Quantitative High-Throughput drug screen in 47 multiple myeloma cell lines against the NCATS MIPE library collection: KMS12PE_JCRB cell viability assay (AID 1918972); note: nearly all actives have a fitted effect of over 30% in size
In short: as §3

[10] = Quantitative High-Throughput drug screen in 47 multiple myeloma cell lines against the NCATS MIPE library collection: EJM_DSMZ cell viability assay (AID 1918926; note: nearly all actives have a fitted effect of over 30% in size)
In short: as §2

[11] = Quantitative High-Throughput drug screen in 47 multiple myeloma cell lines against the NCATS MIPE library collection: ARP1_JJKsccF8 cell viability assay (AID 1918928; note: nearly all actives have a fitted effect of over 40% in size)
In short: (§4)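 ATP readout (CellTiter-Glo), 48 h drug incubation, 37 °C/5% CO2, 500 cells per well; normalisation to DMSO (100%) and media-only (0%) controls.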

[12] = Quantitative High-Throughput drug screen in 47 multiple myeloma cell lines against the NCATS MIPE library collection: JIM1_ECACC cell viability assay (AID 1918964)
In short: as §2

[13] = Quantitative High-Throughput drug screen in 47 multiple myeloma cell lines against the NCATS MIPE library collection: JJN3_DSMZ cell viability assay (AID 1918966; note: nearly all actives have a fitted effect of over 50% in size)
In short: as §2

[14] = Quantitative High-Throughput drug screen in 47 multiple myeloma cell lines against the NCATS MIPE library collection: KMS12BM_JCRB cell viability assay (AID 1918971); note: nearly all actives have a fitted effect of over 35% in size
In short: as §3

[15] = Quantitative High-Throughput drug screen in 47 multiple myeloma cell lines against the NCATS MIPE library collection: Delta47_JCRB cell viability assay (AID 1918925; note: nearly all actives have a fitted effect of over 45% in size)
In short: as §2

[16] = Quantitative High-Throughput drug screen in 47 multiple myeloma cell lines against the NCATS MIPE library collection: KMM1_JCRB cell viability assay (AID 1918960); note: nearly all actives have a fitted effect of over 30% in size
In short: as §4

[17] = Quantitative High-Throughput drug screen in 47 multiple myeloma cell lines against the NCATS MIPE library collection: KHM11_PLB cell viability assay (AID 1918962); note: nearly all actives have a fitted effect of over 35% in size
In short: as §1

[18] = Quantitative High-Throughput drug screen in 47 multiple myeloma cell lines against the NCATS MIPE library collection: JIM3_ECACC cell viability assay (AID 1918963; note: nearly all actives have a fitted effect of over 35% in size)
In short: as §1

[19] = Quantitative High-Throughput drug screen in 47 multiple myeloma cell lines against the NCATS MIPE library collection: KMS20_JCRB cell viability assay (AID 1918973); note: nearly all actives have a fitted effect of over 45% in size
In short: as §2

[20] = Quantitative High-Throughput drug screen in 47 multiple myeloma cell lines against the NCATS MIPE library collection: KMS27_JCRB cell viability assay (AID 1918970); note: nearly all actives have a fitted effect of over 30% in size
In short: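 ATP-based viability (CellTiter-Glo luminescence) is measured in cells treated 48 h with approved and investigational drugs at 37 °C. Controls are DMSO-only wells for full viability and media-only wells for none.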
Potency is the fitted concentration of half-maximal effect.

CC(C)c1noc(N2CCC(COc3ccc(-c4ccc(S(C)(=O)=O)cc4)nc3)CC2)n1
inactive: Potency [2] | Potency [3] | Potency [4] | Potency [5] | Potency [7]
active: Potency [1] 6.62 µM | Potency [6] 1.87 µM | Potency [8] 1.48 µM | Potency [9] 0.418 µM

Nc1nc(-c2nn(Cc3ccccc3F)c3ncccc23)nc(N)c1N1CCOCC1
inactive: Potency [1] | Potency [10] | Potency [11] | Potency [12] | Potency [13] | Potency [7] | Potency [14]
active: Potency [2] 20.9 µM | viability (% of DMSO) [5] 86.8%

CC(C)(C)c1cc(C(C)(C)C)c(NC(=O)c2c[nH]c3ccccc3c2=O)cc1O
inactive: Potency [15] | Potency [10] | Potency [2] | Potency [3] | Potency [4] | Potency [16] | Potency [5] | Potency [17] | Potency [18] | Potency [6] | Potency [7] | Potency [9] | Potency [19]

Nc1cccc(-c2cc3c(Oc4cccc(O)c4)ncnc3[nH]2)c1
inactive: Potency [3] | Potency [4] | Potency [9]
active: Potency [1] 14.8 µM | Potency [10] 16.6 µM | Potency [11] 20.9 µM | Potency [17] 16.6 µM | Potency [18] 16.6 µM | Potency [8] 18.7 µM | Potency [14] 20.9 µM | Potency [19] 18.7 µM

COc1cc(-c2nn(C3CCC(N4CCN(C(C)=O)CC4)CC3)c3ncnc(N)c23)ccc1NC(=O)c1cc2ccccc2n1C (stereo not drawn)
active: Potency [1] 5.26 µM | Potency [10] 20.9 µM | Potency [2] 0.59 µM | Potency [3] 0.372 µM | Potency [16] 0.372 µM | Potency [18] 2.35 µM | Potency [6] 2.96 µM | Potency [13] 7.43 µM | Potency [7] 0.0833 µM | Potency [14] 10.5 µM
inactive: Potency [5]

Cc1cc(Nc2cc(NC(=O)c3c(Cl)cccc3Cl)ccn2)nc(N)n1
active: Potency [15] 18.7 µM | Potency [10] 16.6 µM | Potency [2] 0.187 µM | Potency [11] 0.296 µM | Potency [3] 0.209 µM | Potency [16] 0.418 µM | Potency [5] 2.64 µM | Potency [17] 8.33 µM | Potency [18] 0.469 µM | Potency [6] 0.935 µM | Potency [13] 0.743 µM | Potency [7] 1.05 µM | Potency [8] 13.2 µM | Potency [20] 0.264 µM | Potency [14] 18.7 µM | Potency [9] 0.166 µM | Potency [19] 10.5 µM

Cc1cc(Nc2nc(N[C@@H](C)c3ccc(F)cc3)c(C#N)cc2F)n[nH]1
active: Potency [15] 2.96 µM | Potency [10] 16.6 µM | Potency [2] 0.235 µM | Potency [11] 1.05 µM | Potency [3] 0.332 µM | Potency [4] 0.296 µM | Potency [16] 1.87 µM | Potency [5] 0.209 µM | Potency [17] 8.33 µM | Potency [12] 0.296 µM | Potency [6] 0.372 µM | Potency [7] 16.6 µM | Potency [8] 1.48 µM | Potency [20] 0.935 µM | Potency [9] 0.935 µM | Potency [19] 5.26 µM

CCCCCCCCCC(=O)N[C@@H](Cc1c[nH]c2ccccc12)C(=O)N[C@H](CC(N)=O)C(=O)N[C@@H](CC(=O)O)C(=O)N[C@@H]1C(=O)NCC(=O)N[C@@H](CCCN)C(=O)N[C@@H](CC(=O)O)C(=O)N[C@H](C)C(=O)N[C@@H](CC(=O)O)C(=O)NCC(=O)N[C@H](CO)C(=O)N[C@@H]([C@@H](C)CC(=O)O)C(=O)N[C@@H](CC(=O)c2ccccc2N)C(=O)O[C@@H]1C
inactive: Potency [15] | Potency [10] | Potency [2] | Potency [11] | Potency [4] | Potency [16] | Potency [17] | Potency [18] | Potency [12] | Potency [20] | Potency [14] | Potency [9]

COc1cc(C(C)C)c2c(c1)S(=O)(=O)N(COc1cc(=O)n3cccc(OCCN4CCCCC4)c3n1)C2=O
active: Potency [15] 16.6 µM | Potency [10] 18.7 µM | Potency [2] 13.2 µM | Potency [4] 20.9 µM | Potency [16] 26.4 µM | Potency [18] 18.7 µM | Potency [12] 18.7 µM | Potency [6] 13.2 µM | Potency [13] 5.26 µM | Potency [7] 14.8 µM | Potency [8] 13.2 µM | Potency [20] 18.7 µM | Potency [9] 23.5 µM | Potency [19] 18.7 µM

NCC(=O)Nc1ccc(-n2nc(C(F)(F)F)cc2-c2ccc3c(ccc4ccccc43)c2)cc1
active: Potency [15] 18.7 µM | Potency [10] 23.5 µM | Potency [2] 0.0662 µM | Potency [11] 23.5 µM | Potency [3] 0.148 µM | Potency [16] 5.26 µM | Potency [17] 26.4 µM | Potency [18] 18.7 µM | Potency [6] 18.7 µM | Potency [13] 20.9 µM | Potency [7] 20.9 µM | Potency [8] 16.6 µM | Potency [9] 0.526 µM | Potency [19] 9.35 µM
inactive: Potency [4]

CCCCCN(CCC12CC3CC(CC(C3)C1)C2)C(=O)NCCCc1ccncc1
inactive: Potency [16]
active: Potency [1] 18.7 µM | Potency [10] 23.5 µM | Potency [2] 14.8 µM | Potency [3] 11.8 µM | Potency [4] 2.96 µM | Potency [18] 20.9 µM | Potency [7] 18.7 µM | Potency [20] 4.18 µM | Potency [14] 26.4 µM | Potency [9] 4.69 µM | Potency [19] 18.7 µM

Cc1cc(Nc2cc(N3CCN(C)CC3)nc(C=Cc3ccccc3)n2)n[nH]1
active: Potency [15] 3.82 µM | Potency [10] 38.2 µM | Potency [2] 8.55 µM | Potency [11] 4.29 µM | Potency [3] 13.6 µM | Potency [4] 12.1 µM | Potency [18] 7.62 µM | Potency [6] 3.4 µM | Potency [13] 30.3 µM | Potency [7] 38.2 µM | Potency [8] 8.55 µM | Potency [20] 15.2 µM | Potency [14] 48.1 µM | Potency [19] 4.29 µM

From PubChem BioAssay (NCATS)
